# Assay results published in ChEMBL document CHEMBL3988442, “University of Dundee, Small-Polar-MMV Screening Library” (2021).
# Target: AMP-activated protein kinase, AMPK (Homo sapiens) (UniProt P54646+O43741+P54619+Q9UGJ0+Q9Y478+Q13131+Q9UGI9)
# Assay: AMP-dependent Kinase enzyme assay. An in vitro enzyme assay that detects ADP turnover that is directly proportional to AMPK activity. This uses naive AMPK that is activated during the assay with MK-8722
# Assay type: functional
# Set-up: scale not given: direction of the effect not stated beside the values
# Conditions: 30 µM
row,SMILES,Percent Effect [%]
1,CC(C)(C)NC(=O)c1cnc2n1CCCC2,0.336
2,CC(c1nc(-c2ccccc2)no1)N1CCc2c(ncn2C2CC2)C1 (centres undefined),10.5
3,COc1nccc(N2CC[C@@H](N3CCN(C)CC3)[C@H](O)C2)c1C#N,-9.72
4,Cc1nnc(CN(C)CC(=O)N2CCCC(C)CC2)n1C (centres undefined),0.221
5,Cc1ncsc1C(=O)N1CCCC1c1c(C)nn(C)c1C (centres undefined),1.43
6,Cc1[nH]c2c(C)ccc(C)c2c1CC(=O)NC1CCCNC1=O (centres undefined),6.1
7,O=C(CCn1cccn1)NCCOc1ccc2c(c1)OCO2,-5.16
8,CC(C)c1nccn1CC1CCCN1Cc1nc2ccccc2n1C (centres undefined),4.02
9,c1cc(CNCc2ccc(-n3cncn3)nc2)cc(OC2CCCC2)c1,9.46
10,Cc1noc(C)c1CN1CCCC1c1nnc2ccccn12 (centres undefined),-3.49
11,NC(=O)C1CCCN1Cc1nccn1CC(F)(F)F (centres undefined),1.35
12,CC(OCC1CC1)C(=O)Nc1cccc(C(=O)Nc2ccncc2)c1 (centres undefined),17.8
13,CNC(=O)C(C)NC(=O)c1cc(COc2ccc(OC)cc2Cl)[nH]n1 (centres undefined),-1.41
14,O=S(=O)(NCC1(c2cccs2)CCOCC1)c1cccnc1,-2.3
15,CC(C)COc1cncc(N2CCCN(c3ncccn3)CC2)n1,65.1
16,O=C(COC1CCCC1)NCc1ccc(O)c(F)c1,8.07
17,Cn1cc(S(=O)(=O)N(Cc2ccc(F)cc2F)C2CC2)cc1C(N)=O,3.23
18,Cc1cc2n(n1)CC(CNCc1cc(C)on1)CN2 (centres undefined),-6.26
19,O=C1CCC2(CCCN(CCn3cc(Cl)cn3)C2)CN1C1CCCC1 (centres undefined),14.4
20,CCCn1nnnc1COC(=O)C1COc2ccc(Cl)cc2C1 (centres undefined),19.7

row,SMILES,Percent Effect [%]
1,Cc1nccn1[C@@H]1CC[C@@H](N(C)S(=O)(=O)c2cccc(F)c2)[C@H]1O,28.1
2,COc1ccccc1C1CCN(C(=O)CN2C(=O)OC(C)(C)C2=O)CC1,-11.8
3,Cc1cn2c(n1)C(CNCc1cnn3ccccc13)CCC2 (centres undefined),-1.25
4,CNC(=O)NC(=O)CN(Cc1ccc(C#N)cc1)Cc1cccc(F)c1,-4.48
5,O=C(NC1CCCC1)N1C[C@H]2CN(c3ccccn3)C[C@@]2(C(=O)O)C1,3.09
6,CCNC(=O)CN(CC)C(=O)c1csc(Cc2ccccc2F)n1,4.98
7,Cc1ccc(C(=O)NC2CCN(C(C)C)C2)c(=O)[nH]1 (centres undefined),-2.69
8,Clc1ccccc1CCn1ccnc1-c1cn(C2CCNCC2)nn1,-7.28
9,Cc1ccn(C)c(=O)c1NC(=O)N(C)Cc1cccc(OC(C)C)c1,-92.7
10,CN1CCC(N(Cc2ccncc2)C(=O)COCC2CCCCO2)CC1 (centres undefined),1.82
11,COC(=O)CNC(=O)c1ccn(-c2ccc(Cl)c(Cl)c2)n1,13.8
12,CC(C)c1nc(CC(=O)Nc2cnccc2O)cs1,-1.17
13,Cc1cnc(N2CCN(C)CC2)nc1-c1ccnn1C,-3.23
14,CSCC(=O)N(C)Cc1noc(-c2ccccc2)n1,6.32
15,Cc1cc(N2CCC(O)(C(=O)O)CC2)nc2ccccc12,3.47
16,CCCN(Cc1nnnn1C1CC1)CC1COc2ccccc2O1 (centres undefined),7.59
17,Cc1ncc(C(=O)N2CCOC(C(=O)N3CCCCCC3)C2)c(C)n1 (centres undefined),-3.31
18,Cc1nc(C)c(C(=O)N2CCc3c(Cl)cccc32)o1,1.75
19,COCCN1CC2(CCCN(Cc3cc(=O)c(OC)co3)C2)CCC1=O (centres undefined),-2.15
